What follows are compounds tested on BMPR1A. Settings: concentration: 1 μM, replicates: in singlicate; n = 1.
With Cc1ccc(NC(=O)c2cccc(C#N)c2)cc1-c1ccc(C(=O)Nc2ccncc2)cc1 [GSK1398463] the “%Inh” value was 0%.
For CS(=O)(=O)CCNCc1ccc(-c2ccc3ncnc(Nc4ccc(OCc5ccccc5)c(Cl)c4)c3c2)o1.Cl [GW574783], the “%Inh” value was 0%.
Fc1ccc(-c2ncn(CCCNCc3ccccc3)c2-c2ccncc2)cc1 was tested, and the “%Inh” value was 13%.
In the case of CCc1nc(-c2cccc(C)c2)c(-c2ccnc(NC(=O)c3ccccc3)c2)s1, the “%Inh” value is reported as 0%.
In the case of c1ccc(-c2ccc3c(-c4ccnc(Nc5ccc6c(c5)OCCO6)n4)cnn3n2)cc1 [GW818941], the “%Inh” value is reported as 0%.
For CSc1ccc(NC2=C(c3ccccc3Cl)C(=O)NC2=O)cc1 [SB-342411], the “%Inh” value was 0%.
FC(F)(F)c1ccc(-c2cc(-c3c[nH]nc3-c3ccccn3)ccn2)cc1 [GW599550] was tested, and the “%Inh” value was 0%.
For COc1ccc(NC(=O)Nc2ccc(C)c(-c3ccc(C(=O)Nc4ccncc4)cc3)c2)cc1 [GSK1398475], the “%Inh” value was 0%.
With Fc1ccc(Nc2nccc(-c3c(-c4ccc(Cl)cc4)nn4ncccc34)n2)cc1F [GW829058] the “%Inh” value was 18%.
With Cn1cc(-c2ccc3c(c2)CCN3C(=O)Cc2cccc(C(F)(F)F)c2)c2c(N)ncnc21 [GSK2606414] the “%Inh” value was 0%.
O=C(CCO)NCCn1ccc2ncnc(Nc3ccc(Oc4cccc(C(F)(F)F)c4)c(Cl)c3)c21 was tested, and the “%Inh” value was 0%.
CNc1nccc(-c2c(-c3ccc(F)cc3)ncn2CCCN2CCOCC2)n1 [SB-222516] was tested, and the “%Inh” value was 13%.
With COC(=O)c1cccc(NC(=O)NCCNc2ccnc(Nc3ccc(F)cc3)n2)c1 [GSK1379883] the “%Inh” value was 0%.
With CN1CCC(n2cnc(-c3ccc(F)cc3)c2-c2ccnc(NC3CCNCC3)n2)CC1 [SB-229482] the “%Inh” value was 6%.
In the case of COc1ccc(NC(=O)c2ccc(-c3cc(-c4nnc(C)o4)ccc3C)cc2)cc1 [GW595885], the “%Inh” value is reported as 0%.
With Cl.c1ccc(Cn2ccc3cc(Nc4ncnc5ccccc45)ccc32)cc1 [GW275568] the “%Inh” value was 0%.
Nc1nccc2scc(-c3ccc4c(c3)CCN4C(=O)Cc3cc(F)ccc3F)c12 [GSK2587663] was tested, and the “%Inh” value was 0%.
With C[C@@H]1CCN(C(=O)CO)C[C@@H]1N(C)c1ncnc2[nH]ccc12 the “%Inh” value was 23%.
With FC(F)(F)c1cc(Nc2nccc(-c3c(-c4ccc(Cl)cc4)nn4ncccc34)n2)ccc1Cl [GW829351] the “%Inh” value was 0%.
In the case of O=C(Nc1ccccc1)Nc1ccc(Oc2ccc3nccn3n2)cc1, the “%Inh” value is reported as 18%.
In the case of Clc1ccc(-c2cc(-c3c[nH]nc3-c3ccccn3)ccn2)cc1 [GW681251], the “%Inh” value is reported as 0%.
In the case of CCCc1ccc(S(=O)(=O)NC2CCN(c3ccnc(Nc4ccc(OC)cc4)n3)C2)cc1 (stereo not drawn) [GSK1379737], the “%Inh” value is reported as 0%.
O=C(Nc1n[nH]c2nc(-c3ccco3)c(Br)cc12)c1ccc(CN2CCCC2)cc1.O=C(O)[C@H](O)[C@@H](O)C(=O)O [SB-742352] was tested, and the “%Inh” value was 0%.
For CCC(CC)(CC)n1cnc2c(N)ncnc21 [SKF-97620], the “%Inh” value was 7%.
With Clc1cc(Nc2ncnc3cc[nH]c23)ccc1OCc1ccccn1 the “%Inh” value was 25%.
For CCn1c(-c2ccncc2)nc2cnccc21 [SB-735216], the “%Inh” value was 4%.
For Cl.Cl.c1ccc(-c2cc3ccncc3cc2OC2CCNCC2)cc1 [GSK1122999], the “%Inh” value was 0%.
COc1ccc(-c2nc3n(c2-c2ccncc2)CCC3)cc1 [SKF-104493] was tested, and the “%Inh” value was 0%.
For O=c1cc(N2CCOCC2)nc2n(Cc3cccc(Cl)c3)ccn12 [GSK2296823], the “%Inh” value was 0%.
COc1ccc(Nc2nccc(N3CCC(NC(=O)c4cccc(NC(C)=O)c4)C3)n2)cc1 (stereo not drawn) [GSK1379732] was tested, and the “%Inh” value was 0%.
For Cc1ccc(O)cc1Nc1cc(C(F)(F)F)nc2ccc(-c3ccncc3)cc12 [GW630823], the “%Inh” value was 0%.
In the case of O=C(NCCCN1CCCC1=O)c1cnc(NCc2cc(Cl)ccc2Cl)nc1NC1CCNCC1, the “%Inh” value is reported as 6%.
COc1cc2ncnc(Nc3ccc(OCc4ccccc4Br)c(Cl)c3)c2cc1OC.Cl [GI261590] was tested, and the “%Inh” value was 0%.
Cc1cccc(-c2nc(Nc3ccc4[nH]nnc4c3)c3ccccc3n2)n1 [GW867587] was tested, and the “%Inh” value was 0%.
For CC(=O)Nc1n[nH]c2ncc(-c3ccccc3)cc12 [SB-548492], the “%Inh” value was 30%.
With COC(=O)c1c(-c2ccccc2)c2cc(Cl)ccc2c(=O)n1Cc1ccc(S(C)(=O)=O)cc1 the “%Inh” value was 0%.

Reference: article PMC5540273 (PLoS ONE, 2017)
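Also: KINOMEscan kinase panel screen.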
